Screening data (PubChem BioAssay)
Hits are enriched below; roughly 21% of the tested compounds scored in any of these assays.
Shiga inhibitor: Shiga toxin inhibition; Vero cells, Shiga toxin protein synthesis inhibition reporter; inhibition, % at 38.7 µM; actives 9.2% (n = 290,000); AID 2315; in the data active means inhibition mostly above about 28%, no sharp cut-off; inactive means mostly below about 43%; further: 0% is about no effect
Pf growth 96h: P. falciparum growth inhibition at 96 hours; P. falciparum luciferase reporter growth, 96 h; actives 6.9% (n = 320,000); Potency, µM (top dose mostly 28.7 µM), for inactives: top-dose activity change, negative = inhibition, most hits filed as inhibitors; further: potency means the concentration at half of the fitted maximal effect; on the % scale 0 is the no-effect control and ±100 the full control effect
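Readout is luminescence from an integrated firefly luciferase in P. falciparum. Red cells, 2% hematocrit and 0.05% parasitemia final, were cultured with compound through two parasite generations (96 hours) at 37 C, 5% CO2.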
Cycloheximide cs: counter-screen hit for Shiga toxin inhibitors, cycloheximide; AID 2314; cell reporter, cycloheximide protein synthesis inhibition counterscreen; actives 12% (n = 300,000); max response, %; in the data active means max response mostly above about 13%, no sharp cut-off; inactive means mostly below about 14%; further: read at 38.3 µM for the half of the compounds with a filed dose; 0% is about no effect
Pf growth 48h: P. falciparum growth inhibition at 48 hours (one generation) | P. falciparum luciferase growth in erythrocytes, 48 h | Potency, µM (doses to about 28.7 µM), inactives show top-dose activity change, negative = inhibition, usual class: inhibitors | actives 5.9% (n = 310,000); further: potency means the concentration at half of the fitted maximal effect; on the % scale 0 is the no-effect control and ±100 the full control effect
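Parasite viability was followed by luminescence of a genomically integrated firefly luciferase. Cultures held 0.1% parasitemia at 2% hematocrit (final), incubated under 5% CO2 at 37 C.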
* hit, by the source's call; ? = inconclusive; . = no result given; [ ] = remark or other dose. Unless noted, the call rests on the fitted dose curve; in most records, active means well fitted inhibition curve with a large enough effect; inconclusive means small, poorly fitted or top-dose-only effect, or another doubt; inactive means no such curve, though single readings can be large or run the other way.

SMILES	Shiga inhibitor	Pf growth 96h	Cycloheximide cs	Pf growth 48h
COc1cccc(NC(=O)C(C)Sc2nnc(C3CC3)n2C2CC2)c1 (configuration not stated)	.	-27%	.	?
COc1cccc(C2=NOC(C(=O)NC3CCCCC3)C2)c1 (configuration not stated)	26	?	15	3%
COCC(C)NC(=O)c1cc(-c2ccc(O)cc2)on1 (configuration not stated)	57	0%	36*	.
CC(=O)Nc1ccc(NC(=O)C2CC(=O)N(c3ccccc3Cl)C2)cc1 (configuration not stated)	-10	-16%	4	?
Oc1ccccc1/C=N/n1c2ccccc2c2ccccc21	27	2.6µM*	7	?
Cc1nn(-c2ccccc2)c2sc(C(=O)N(CC(=O)NC(C)(C)C)Cc3ccco3)cc12	18	?	19*	?
O=C(c1cc(COc2ccc(F)cc2Cl)on1)N1CCN(c2cnccn2)CC1	1	?	1	4%
CCCCC(=O)Nc1cc(C)c(NC(=O)c2cccs2)cn1	-19	47%	-2	5%
COc1ccc(-n2nc(N)c(C(N)=O)n2)cc1	39	296%	33*	107%
N#Cc1ccccc1NC(=O)c1ccc(-c2ccccc2Cl)o1	123*	.	30*	146%
Cc1ccc(CCNC(=O)CSCc2ccc(F)cc2)cc1	13	-11%	-2	12%
O=C(c1ccccc1Cl)N1CCSCC1	-4	59%	-2	23%
O=C(NCCC1CCCCN1S(=O)(=O)c1ccccc1)C(=O)NC1CCCC1 (configuration not stated)	.	?	.	0%
COCCOC(=O)C1=C(C)NC(=O)NC1c1cn(-c2ccccc2)nc1-c1cccs1 (configuration not stated)	10	50%	1	-20%
COc1ccc(S(=O)(=O)n2ccc(-c3cnc(-c4ccccc4)s3)n2)cc1	37	?	17*	?
Cc1c(NC(=O)c2ccc(C(C)(C)C)cc2)cccc1[N+](=O)[O-]	23	24%	27*	93%
O=C(/C=C/c1c(F)cccc1Cl)Nc1ccc(S(=O)(=O)Nc2ncccn2)cc1	-9	13µM*	1	-5%
COc1ccccc1-n1c(C)c(C(C)=O)c2cc(O)ccc21	.	?	-1	?
O=C(Cn1c(=O)oc2cccnc21)Nc1ccc(C(F)(F)F)cc1	-6	0%	-1	9%
O=C(c1ccc2c(=O)n(Cc3ccccc3Cl)c(=S)[nH]c2c1)N1CCOCC1	4	?	0	?
Cn1nnnc1SCc1ccc(C(=O)Nc2ccccc2F)cc1	45*	-23%	32*	56%
O=C(Nc1ccc2c(c1)CN(Cc1ccccc1O)CC2)C1CCCO1 (configuration not stated)	-1	3.3µM*	-3	?
O=C1C(=O)N(c2cccc(Cl)c2)C(c2ccccc2[N+](=O)[O-])/C1=C(\O)c1ccccc1 (configuration not stated)	37	35%	19*	-4%
CC(C)(C)OC(=O)N1CCN(C(=O)[C@H](Cc2ccc(O)cc2)n2cc(CCO)nn2)CC1	-14	30%	-3	35%
NC12CC3CC(C1)CC(CO)(C3)O2	-8	8.3µM*	-6	0%
SMILES	Shiga inhibitor	Pf growth 96h	Cycloheximide cs	Pf growth 48h
O=C(NNc1cccc(Cl)n1)C(F)(F)F	15	2.3µM*	8	12µM*
CCOn1c(SCC)nc2ccccc2c1=O	-14	?	-2	0%
CCOC(=O)c1csc(NC(=O)c2cc(=O)c3ccccc3o2)n1	24	0.074µM*	29	4%
O=C(CN1CCN(S(=O)(=O)c2ccc(F)cc2)CC1)Nc1ccc(F)cc1F	37*	?	60*	14%
CCc1cc(=O)oc2c3c(cc(OCC(=O)NCCCCCC(=O)O)c12)OC(C)(C)CC3	-5	?	-2	?
O=C(Nc1cnc2sccn2c1=O)c1ccccc1Cl	65	-19%	40*	131%
Cc1ccc(CNC(=O)CS(=O)(=O)Cc2nc(-c3ccc(C)cc3)oc2C)cc1	-3	?	-3	-5%
COc1ccccc1CCC(=O)Nc1ccc2c(c1)CN(Cc1ccc(CO)o1)CC2	5	?	3	13µM*
CC(C)Cn1c(/C=C/c2ccco2)nc2ccccc21	33	?	19*	18%
CC1(C)CC(=O)C(C=Nc2cc(C(=O)c3ccccc3)ccc2N)=C(O)C1	101*	14%	24*	-70%
O=C(c1cc(-c2ccncc2)nc2ccccc12)N1CCN(S(=O)(=O)/C=C/c2ccccc2)CC1	-18	?	0	1.9µM*
COc1cc(/C=N\Nc2nncn2N)ccc1OC(C)=O	19	0.93µM*	17*	38%
CCOC(=O)c1c(NC(=O)CSc2c[nH]c3ccccc23)sc2c1CCCC2	-9	-91%	-2	-4%
COc1cc(C(C)=O)ccc1OCc1nnc(-c2ccccc2Br)o1	60*	?	16*	?
CCN1C(=O)/C(=C\c2ccncc2)SC1=Nc1ccc(C)c(C)c1	-10	1.9µM*	5	?
Brc1ccc(/C=N/Nc2ccc3ccccc3n2)cc1	120*	?	55*	93%
O=C(COC(=O)CNC(=O)c1sc2ccccc2c1Cl)Nc1c(Cl)cc(Cl)cc1Cl	-12	-10%	-5	-13%
CN(C)c1ccc(/C=N/NC(=O)c2cc(-c3ccc4c(c3)OCO4)n[nH]2)cc1	60*	12%	31*	30%
S=C(NCc1ccc(Cl)c(Cl)c1)Nc1ccc2c(c1)OCO2	-10	17%	-2	12%
COc1ccc(NC2=Nc3cccc4cccc2c34)cc1OC	-3	?	9	?
CCc1ccccc1NC(=S)NCC1CCN(c2ccc(OC)cc2)C1 (configuration not stated)	2	?	1	12µM*
COc1ccc(N/C=C/C(=O)C(C)(C)C)cc1	93*	?	31*	15%
O=C(CN1C2=NCCN2c2ccccc21)c1ccc(Br)s1	-6	?	-5	-24%
O=C(CSc1nnc(CNc2ccc(F)cc2)n1Cc1ccccc1)NCc1ccco1	9	?	-3	?
Cc1ccc(N2CC(C(=O)Nc3ccc(S(=O)(=O)Nc4ncccn4)cc3)CC2=O)cc1C (configuration not stated)	17	31%	-6	13%
Cc1c(CNCCc2ccc(Cl)cc2)c(C(=O)O)c(C)n1Cc1ccccc1	-6	-27%	-1	-16%
CCOC(=O)c1c(NC(=O)COC(=O)c2ccc(Cl)nc2)sc(C(=O)N(C)C)c1C	.	-5%	.	?
O=C(CN1CCN(S(=O)(=O)c2ccc(F)cc2)CC1)Nc1ccc(Cl)cn1	-21	?	0	0%
NS(=O)(=O)c1cc(Cl)c(NC(=O)COC(=O)c2ccccn2)c(Cl)c1	.	-28%	.	-19%
COC(CNC(=O)c1ccc(CS(=O)(=O)c2ccc(C)cc2)o1)OC	-5	2.6µM*	-3	9%[0.00184 µM]
